23 molecules from PubChem BioAssay (Tox21) can be followed below.

The nature of test [1]: A CellTox Green Cytotoxicity Assay to monitor cytotoxicity in HepG2 cells - 0 hour (AID 1224882). Note: nearly all actives have a fitted effect of over 35% in size. In short, it runs like this:
(§1)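 HepG2 cells were seeded together with the CellTox Green dye at 600 cells/well, left 5 h at 37 C/5% CO2, then given compounds in DMSO. Fluorescence from dye bound to dead-cell DNA was read repeatedly over 40 h of treatment at 37 C.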

Test [2] can be described thus: A CellTox Green Cytotoxicity Assay to monitor cytotoxicity in HepG2 cells - 32 hour (AID 1224883). Note: nearly all actives have a fitted effect of over 50% in size. Note: potency is the fitted concentration of half-maximal effect. The essentials:
as §1

Test [3] is described as follows: A CellTox Green Cytotoxicity Assay to monitor cytotoxicity in HEK293 cells - 8 hour (AID 1224884). Note: nearly all actives have a fitted effect of over 35% in size. Note: potency is the fitted concentration of half-maximal effect. The essentials: (§2)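 HEK293 cells premixed with CellTox Green dye were seeded at 600 cells/well and left 5 h at 37 C/5% CO2 before pin transfer of 23 nL compound in DMSO. Fluorescence from dye bound to dead-cell DNA was read during 40 h treatment.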
Test [4] in a line: qHTS RealTime-Glo MT Cell Viability Assay in HepG2 cells - 16 hour (AID 1224885). Note: nearly all actives have a fitted effect of over 50% in size. Note: potency is the fitted concentration of half-maximal effect. The essentials:
(§3)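 Cells + NanoLuc/prosubstrate dispensed (600 cells/well) → 5 h at 37 C/5% CO2 → compounds in DMSO transferred → 40 h incubation at 37 C, luminescence read at 0, 8, 16, 24, 32, 40 h.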
Background: qHTS replaces the single test concentration by a dilution series.

Test [5] is described as follows: qHTS RealTime-Glo MT Cell Viability Assay in HEK293 cells - 24 hour (AID 1224886). Note: nearly all actives have a fitted effect of over 50% in size. Note: potency is the fitted concentration of half-maximal effect. The essentials:
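Tox21 10K qHTS, HEK293, 600 cells/well, RealTime-Glo reagent co-dispensed with cells; 5 h preincubation, compound by pintool, 37 C, luminescence at 0–40 h.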

Test [6] can be described thus: qHTS RealTime-Glo MT Cell Viability Assay in HEK293 cells - 8 hour (AID 1224887). Note: nearly all actives have a fitted effect of over 50% in size. Note: potency is the fitted concentration of half-maximal effect. The essentials: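 HEK293 cells mixed with RealTime-Glo reagents (NanoLuc plus cell-permeant prosubstrate) at 600 cells/well, preincubated 5 h at 37 C/5% CO2, then given 23 nL compound in DMSO. Nonlytic luminescence from viable cells was read at 0, 8, 16, 24, 32 and 40 h.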
The nature of test [7]: A CellTox Green Cytotoxicity Assay to monitor cytotoxicity in HEK293 cells - 16 hour (AID 1224888). Note: nearly all actives have a fitted effect of over 35% in size. Note: potency is the fitted concentration of half-maximal effect. In short, it runs like this:
as §2

Test [8] can be described thus: qHTS RealTime-Glo MT Cell Viability Assay in HepG2 cells - 0 hour (AID 1224889). Note: nearly all actives have a fitted effect of over 50% in size. The essentials: as §3
A short description of test [9]: A CellTox Green Cytotoxicity Assay to monitor cytotoxicity in HepG2 cells - 8 hour (AID 1224890). Note: nearly all actives have a fitted effect of over 45% in size. Note: potency is the fitted concentration of half-maximal effect. The essentials:
as §1

Test [10] can be described thus: A CellTox Green Cytotoxicity Assay to monitor cytotoxicity in HEK293 cells - 32 hour (AID 1224881). Note: nearly all actives have a fitted effect of over 40% in size. Note: potency is the fitted concentration of half-maximal effect. In short, it runs like this:
as §2

The structures appear in SMILES notation. Where “and” joins values, the source holds several entries; their conditions need not be identical. Equal entries are not always repeated. Records with an inconclusive call do not appear. A structure can be active in one record and inactive in another. Calls of active or inactive are those of the source. Calls come from the whole dose curve; as a rule, active = well fitted curve in the direction sought with a large enough effect in the repeat runs; inconclusive = weak or mixed curves; inactive = no such curve, though single readings can be large; an effect the other way counts as inactive or inconclusive.

Take `O=[N+]([O-])/N=C1\NCCN1Cc1ccc(Cl)nc1`: the Potency result in test [1], in test [2], in test [3], in [4], in test [5] and in test [6] was “inactive” each time. The Potency entry in test [7], in test [8] and in test [9] was “inactive” each time.

Consider `CCCCCCCC[N+](C)(CCCCCCCC)CCCCCCCC`, for which the Potency is 17.3 µM (active) and 27.6 µM (active) and 11 µM (active) in test [10]; 8.69 µM (active) and 19.5 µM (active) and 13.8 µM (active) in [2]; 24.5 µM (active) and 13.8 µM (active) in [3]; 548 nM (active) and 138 nM (active) and 2.19 µM (active) in test [5]; 9.75 µM (active) and 21.9 µM (active) and 15.5 µM (active) in test [6]; 24.5 µM (active) and 24.6 µM (active) and 15.5 µM (active) in test [7]. In test [9], the Potency was 21.8 µM (active) and 39 µM (active) and 21.9 µM (active). Besides, the Potency entry in [1] and in test [8] was “inactive” throughout.

As to `NN=C(N)N`, the Potency result in test [10], in test [1], in test [2], in test [3], in test [5] and in test [6] was “inactive” throughout. Also, the Potency result in test [7], in [8] and in test [9] was “inactive” each time.

As to `COP(=S)(OC)SCn1nnc2ccccc2c1=O`, the Potency result in [10], in test [1], in [2], in [3], in test [7] and in test [8] was “inactive” in each case. Moreover, the Potency entry in test [9] is “inactive”.

In the case of `O=P(OCCCl)(OCCCl)OCCCl`, the Potency result in test [10], in [1], in test [2], in test [3], in [5] and in [6] was “inactive” in each case. Besides, the Potency result in [7], in [8] and in [9] was “inactive” in each case.

As for `CS(=O)(=O)NC(=O)c1cc(Oc2ccc(C(F)(F)F)cc2Cl)ccc1[N+](=O)[O-]`, the Potency result in test [10], in test [1], in [2], in test [3], in test [4] and in test [5] was “inactive” throughout. The Potency result in [6], in [7], in test [8] and in test [9] was “inactive” throughout.

Turning to `N#CCCCCC#N`, the Potency result in test [10], in test [1], in test [2], in test [3], in test [5] and in test [6] was “inactive” in each case. For the same molecule, the Potency entry in test [7], in test [8] and in [9] was “inactive” in each case.

`CNC(=O)CSP(=S)(OC)OC`: the Potency entry in [10], in [1], in test [2], in test [3], in [4] and in [5] was “inactive” each time. Further, the Potency result in [6], in test [7], in [8] and in test [9] was “inactive” throughout.

Regarding `CCOP(=S)(OCC)OP(=S)(OCC)OCC`, the Potency result in test [10], in test [1], in [2], in test [3], in [5] and in [6] was “inactive” throughout. Further, the Potency entry in test [7], in test [8] and in [9] was “inactive” in each case.

With `OC(c1ccc(Cl)cc1)(c1cncnc1)c1ccccc1Cl` (stereo not given), the Potency was 25 µM (active) and inactive in test [10]; 17.7 µM (active) and inactive in test [2]; 7.04 µM (active) in test [5]; 22.3 µM (active) in [6]. The Potency result in [1], in test [3], in test [8] and in test [9] was “inactive” throughout.

For `Clc1cccc(Cl)c1`, the Potency result in [10], in test [1], in test [2], in test [3], in [5] and in test [6] was “inactive” in each case. The Potency entry in test [7], in [8] and in test [9] was “inactive” in each case.

For `O=[N+]([O-])c1ccc(Nc2ccccc2)cc1`, the Potency result in test [10], in [1], in [2], in [3], in test [7] and in [8] was “inactive” in each case. In test [9], the Potency entry is “inactive”. Moreover, the Potency in [5] is 44 µM (active) and 21.9 µM (active).

Turning to `COc1ccc(O)c(C(C)(C)C)c1`, the Potency result in [10], in test [1], in [3], in [4], in [5] and in test [6] was “inactive” throughout. The Potency result in test [7], in test [8] and in [9] was “inactive” each time.

Regarding `CCOS(=O)(=O)OCC`, the Potency result in test [10], in test [1], in [2], in test [3], in test [5] and in test [6] was “inactive” each time. Also, the Potency result in test [7], in [8] and in test [9] was “inactive” in each case.

Regarding `COC(=O)Nc1nc2ccccc2[nH]1`, the Potency entry in test [10], in test [1], in test [3], in test [5], in test [6] and in test [7] was “inactive” in each case. Further, the Potency entry in test [8] and in [9] was “inactive” each time. Also, the Potency in test [2] was 6.17 µM (active) and inactive.

With `CC(C)(O)C(=O)Nc1ccc([N+](=O)[O-])c(C(F)(F)F)c1`, the Potency result in test [1], in [2], in [3], in test [4], in test [7] and in test [8] was “inactive” in each case. Moreover, in test [9], the Potency result is “inactive”. The Potency in test [5] is 25.1 µM (active) and 17.9 µM (active); in test [6], 25.1 µM (active).

Take `CC(C)=CC1C(C(=O)OCN2C(=O)C3=C(CCCC3)C2=O)C1(C)C` (stereo not given): the Potency result in test [10], in test [1], in test [2], in test [3], in test [5] and in test [6] was “inactive” each time. For the same molecule, the Potency result in [7], in test [8] and in [9] was “inactive” each time.

For the molecule `O=C1C(Cl)=C(Cl)C(=O)c2ccccc21`, the Potency in test [10] is 6.19 µM (active) and 6.17 µM (active); in test [2] it was 15.5 µM (active) and 4.9 µM (active); in test [3], 27.6 µM (active) and inactive; in [4], 21.9 µM (active) and 6.92 µM (active); in [5], 6.19 µM (active) and 9.77 µM (active); in [6], 6.19 µM (active) and 7.76 µM (active). Further, the Potency in [7] is 4.91 µM (active); in [9] it was 15.5 µM (active) and 6.17 µM (active). In addition, the Potency entry in test [1] is “inactive”.

For the molecule `Cl`, the Potency result in [10], in [1], in [2], in test [3], in [5] and in test [6] was “inactive” throughout. Besides, the Potency entry in test [7], in test [8] and in [9] was “inactive” each time.

Consider `CC[n+]1c(-c2ccccc2)c2cc(N)ccc2c2ccc(N)cc21`, for which the Potency entry in test [10], in [1], in test [2], in [3], in [7] and in test [8] was “inactive” in each case. In addition, the Potency entry in test [9] is “inactive”. The Potency was 6.89 µM (active) and 9.52 µM (active) in [5]; 34.5 µM (active) in test [6].

On to `Clc1ccc(C(Cl)(Cl)Cl)cc1`, for which the Potency entry in test [10], in [1], in [2], in test [3], in test [5] and in test [6] was “inactive” in each case. The Potency entry in test [7], in [8] and in test [9] was “inactive” throughout.

For the molecule `CNC(=S)S`, the Potency entry in test [1], in test [2], in test [3], in [4], in [5] and in [6] was “inactive” throughout. For the same molecule, the Potency result in test [7], in [8] and in [9] was “inactive” in each case.

For the molecule `CC(C)(c1ccc(OCC2CO2)cc1)c1ccc(OCC2CO2)cc1` (stereo not given), the Potency result in test [10], in [1], in test [2], in test [3], in test [5] and in test [6] was “inactive” each time. The Potency result in test [7], in [8] and in [9] was “inactive” in each case.
